Bioassay records as filed in PubChem.
In the library only some 4.1% were active in any assay of this set; here they are far more common.
ssDAF-12 act = activates DAF-12 receptor from parasite S. stercoralis. 370,000 compounds, 1% hits. activation, % at 6.8 µM. AID 652126. HEK293 ssDAF-12/GRIP1 lit1-tk-luc reporter, luminescence; % of 3 µM dafachronic acid response;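 active means activation above the mean over all tested compounds plus 3 SD, cut at about 0.9% in these data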
DAX1 inh-1 = DAX1 (NR0B1) inhibition, primary screen; HEK293T StAR-luciferase reporter, SF-1/DAX-1 repression relief; inhibition, % at 6.8 µM; 370,000 compounds, 1.1% hits; AID 652010;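 active means inhibition above the mean over all tested compounds plus 3 SD, cut at about 3.6% in these data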;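 further: higher inhibition means more luminescence from relief of DAX-1 repression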
hcDAF12 agonist = activates DAF-12 receptor from parasite H. contortus; HEK293 hcDAF-12 lit1-tk-luc reporter, luminescence; 0% DMSO, 100% Δ7-dafachronic acid; 370,000 compounds, 1.4% hits; AID 652067; activation, % at 6.8 µM;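 active means activation above the mean of all tested compounds plus 3 SD, cut at about 5.5% in these data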
DAX1 inh-2 = NR0B1 (DAX1) inhibition. HEK293 Gal4-DAX1 luciferase reporter, luminescence. P51843. AID 504766. 340,000 compounds, 0.99% hits. inhibition, % at 6.75 µM;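 active means inhibition above the mean over all tested compounds plus 3 SD, cut at about 4.2% in these data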;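 further: inhibition shows as a rise in luminescence from relieved DAX1 repression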
Target sequence (P51843 207-470 limits assumed): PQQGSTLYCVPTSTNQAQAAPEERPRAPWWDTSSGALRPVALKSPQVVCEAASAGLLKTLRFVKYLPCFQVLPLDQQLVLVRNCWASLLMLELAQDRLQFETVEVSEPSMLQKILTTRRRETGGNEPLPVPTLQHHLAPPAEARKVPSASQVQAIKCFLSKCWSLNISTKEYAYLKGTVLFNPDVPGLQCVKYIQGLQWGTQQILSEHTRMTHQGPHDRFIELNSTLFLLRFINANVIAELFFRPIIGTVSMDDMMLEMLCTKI
hgDAF12 agonist = activates the H. glycines DAF-12 receptor ligand-binding domain. 370,000 compounds, 1.8% hits. HEK293 GAL4-hgDAF12 UAS-luciferase reporter, agonist luminescence; normalized to butyrate control. AID 687014. activation, % at 6.8 µM;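 active means activation above a cutoff set at the mean of all screened compounds plus 3 SD, cut at about 10% in these data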
Each line names hits and unclear results; the compound was inactive in the other large screens.

COc1ccc(NC(=S)N2CCCC2)c(OC)c1	DAX1 inh-2 4.6
CCCCn1c(O)c2n(c1=O)Cc1ccccc1N=C2c1ccc(OC)cc1	hcDAF12 agonist 5.6 (no result: DAX1 inh-2)
Cc1ccc(SCCSc2nc(C)cc(=O)[nH]2)cc1	DAX1 inh-2 5.0
COC(=O)[C@]12C[C@H](CC(=O)NCc3cccc4ccccc34)C(=O)N(Cc3ccc4c(c3)OCO4)C1=C[C@H](C(C)C)O[C@@H]2C1CC1	none (no result: DAX1 inh-2)
O=C(CCc1ccccc1)Nc1ccc(S(=O)(=O)Nc2nccs2)cc1	hcDAF12 agonist 6.3
CCOc1ccc(-c2cc(C(=O)O)c3ccccc3n2)cc1	hgDAF12 agonist 11
O=C(O)C1CCCCC1C(=O)N1CCCC1 (centres undefined)	ssDAF-12 act 1.5
CNC(=S)N/N=C/c1ccc(N(C)C)cc1	hgDAF12 agonist 11
Cc1cccc2c1-c1sc(C(=O)N3CCc4ccccc4C3)cc1CO2	none
COc1cc(C(=O)OCC(=O)N2CCCCC2C)ccc1OCc1c(C)noc1C (centres undefined)	DAX1 inh-2 4.7
Cn1c(-c2ccccc2[N+](=O)[O-])[n+](C)c2ccccc21	DAX1 inh-2 5.0
Cc1cc2nc(C(C)(C)C)c(Cc3ccsc3)n2c(C)c1Br	DAX1 inh-1 4.1 (no result: DAX1 inh-2)
Nc1[nH]c(C(=O)c2ccc(Br)cc2)c(-c2ccc(Cl)cc2)c1C(=O)NCCc1c[nH]c2ccccc12	none (no result: DAX1 inh-2)
CCCc1ccc(-c2cc(NC(=O)Cc3c(C)[nH]c4ccccc34)ccc2N(C)c2cccnc2)cc1	none (no result: DAX1 inh-2)
O=C(CCCc1ccccc1)Nc1cccc(C(=O)O)c1	DAX1 inh-1 4.5, hgDAF12 agonist 12
c1ccc(-c2nc3ccccn3c2NCc2ccc3c(c2)OCO3)cc1	none
Cc1ccsc1C(=O)OCC(=O)NC1CCCCC1	hgDAF12 agonist 10.8
COC(=O)C1CN(CCO)CCS(=O)(=O)N1Cc1cn(Cc2cccc(Cl)c2)nn1 (centres undefined)	none (no result: DAX1 inh-2)
C[C@@H]1CN([C@H](C)CO)C(=O)CCCn2nncc2CO[C@H]1CN(C)C(=O)c1ccccc1	hgDAF12 agonist 13
COc1ccc(NC(=O)CSc2nnc(CNC(=O)COc3ccc(Cl)cc3)o2)cc1	hgDAF12 agonist 13
Cc1ccnc(NC(=O)c2ccccc2[N+](=O)[O-])c1	none
Cc1ccn2c(C(=O)c3ccc(Cl)cc3)cnc2c1	DAX1 inh-1 3.9, hgDAF12 agonist 13
COC(=O)c1ccc(C2NC(C(=O)O)CS2)cc1 (centres undefined)	DAX1 inh-2 4.6
CCOC(=O)c1cccc(-c2cc(C(C)=O)c3n(c2=O)CCC3)c1	none (no result: DAX1 inh-2)
COc1cccc(-c2cc3onc(-c4ccccc4)c3c(=O)n2C)c1	hgDAF12 agonist 12
COc1cccc(-n2c(Cc3cc(=O)[nH]c(=O)[nH]3)nnc2SCC(=O)N2CCCCCC2)c1	hcDAF12 agonist 6.3
Cc1ccc(C(=O)CNc2ccc(C)c(Cl)c2)cc1	none
c1cnc2ccc3ncccc3c2c1	DAX1 inh-2 5.0
COc1ccc(/C=N/NC(=S)Nc2cccc(C(=O)O)c2)cc1OC	none
CCC1CCCCN1CCCNC(=O)c1ccc2nc(N3CCCCC3)sc2c1 (centres undefined)	hcDAF12 agonist 5.6, hgDAF12 agonist 11
CN1C(=O)[C@@]2(C3=C(CCCC3=O)OC3=C2C(=O)CC(C)(C)C3)c2ccccc21	none (no result: DAX1 inh-2)
O=C(Nc1cccc(NC(=O)c2ccc(Br)o2)n1)c1ccc(Br)o1	none
CCOC(=O)c1c(C)oc2c1c(C=NCC1CCCO1)c(O)c1ccccc12 (centres undefined)	DAX1 inh-2 6.6
Cc1cc2nc(C3CCCCC3)c(Cc3ccsc3)n2c(C)c1Br	none (no result: DAX1 inh-2)
COc1ccc(CNC(=O)Cn2nc([N+](=O)[O-])cc2C)cc1	none
CCCCN1CCS(=O)(=O)N(Cc2cn(Cc3ccc(C)cc3)nn2)C(C(=O)OC)C1 (centres undefined)	none (no result: DAX1 inh-2)
Cc1cnc(C(=O)NCCc2ccc(Cl)cc2)cn1	DAX1 inh-1 4.0
COC(=O)C(Cc1ccccc1)NC(=O)c1cccc(S(=O)(=O)N(C)C)c1 (centres undefined)	DAX1 inh-2 4.4
COC(=O)[C@]1(C#N)CC(=O)N(Cc2ccc(Cl)cc2)[C@@H]1c1ccc(OC)cc1	none (no result: DAX1 inh-2)
Cc1ccc(NC(=O)N2CCC(N(C)CCC(C)C)CC2)cc1F	none (no result: DAX1 inh-2)
CSc1nnc(-c2ccc([N+](=O)[O-])cc2)o1	none
Cc1ccc(OCC(=O)Nc2cccc(O)c2)cc1C	hgDAF12 agonist 11
O=C(NCCc1cccs1)C1CC(c2ccc([N+](=O)[O-])cc2)=NO1 (centres undefined)	hcDAF12 agonist 5.8
Cc1ccc2nc(-c3ccc4c(c3)OCCO4)cn2c1	none
NC(=O)C1CCN(C(=O)c2ccc(CS(=O)(=O)c3c(Cl)cccc3Cl)o2)CC1	DAX1 inh-2 6.9
COc1cccc(C=Nc2ccccc2C#N)c1O	ssDAF-12 act 2.1
Clc1ccc(-c2nnc(-c3ccccc3)nc2-c2c[nH]c3ccccc23)cc1	ssDAF-12 act 1.6
Cc1ccc(-c2nc3ccsc3c(=O)o2)cc1	hcDAF12 agonist 5.9
CC(=O)c1ccc(NC(=O)CN2C(=O)/C(=C/C=C/c3ccccc3)SC2=S)cc1	hcDAF12 agonist 6.5
O=C(c1ccco1)[C@@H]1[C@@H]2C(=O)N(c3ccc(F)cc3)C(=O)[C@@H]2C2c3ccccc3C=CN21 (some centres undefined)	none (no result: DAX1 inh-2)
COc1ccc2oc(=Nc3ccc(C(=O)O)cc3)c(C(=O)NCc3ccco3)cc2c1	none
CC1=NN(C(N)=S)C(=O)C1N=Nc1ccc(O)cc1 (centres undefined)	none
O=C(CC1OC(=O)c2ccccc21)NCC1COc2ccccc2O1 (centres undefined)	none
Nc1nc(Cl)nc2c1ncn2[C@@H]1O[C@H](CO)[C@@H](O)[C@@H]1F	none (no result: DAX1 inh-2)
C=CCN1C(=O)[C@H](CC(=O)NCc2ccc(OC)c(OC)c2)[C@@]2(C(=O)OCC)CCCC=C12	none (no result: DAX1 inh-2)
CCC[C@H](/C=C/C(=O)OC(C)(C)C)Sc1ccc(N)cc1	none (no result: DAX1 inh-2)
Cc1cccc(C(=O)NNC2=C(C(=O)C(F)(F)F)CCC2)c1O	hgDAF12 agonist 12
CC(C)Cn1nc(NC(=O)c2cccs2)c2cc3ccccc3nc21	DAX1 inh-2 5.5
Clc1ccccc1C=NNc1ccccn1	none
CC(CCN1CCC(C(O)(c2ccccc2)c2ccccc2)CC1)Oc1ccc(C#N)c(F)c1 (centres undefined)	none (no result: DAX1 inh-2)
Cn1cc(CN2CCCC(CO)(Cc3ccccc3)C2)c2ccccc21 (centres undefined)	DAX1 inh-2 4.9
